Shown are actives, neighbours in structure and some others; about 3.1% of the full set was active somewhere.
Rtt109 HAT inh: inhibitors of Candida albicans Rtt109/Vps75 histone acetyltransferase | AID 540336 | inhibition, % at 34.9 µM | actives 0.16% (n = 330,000) | purified Rtt109/Vps75, ThioGlo CoA-SH fluorescence, 4 h;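 active = inhibition of at least 50% in every replicate; inconclusive = best replicate reaches 50% inhibition but some replicates fall short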
Target sequence (Q5AAJ8 whole entry, looked up): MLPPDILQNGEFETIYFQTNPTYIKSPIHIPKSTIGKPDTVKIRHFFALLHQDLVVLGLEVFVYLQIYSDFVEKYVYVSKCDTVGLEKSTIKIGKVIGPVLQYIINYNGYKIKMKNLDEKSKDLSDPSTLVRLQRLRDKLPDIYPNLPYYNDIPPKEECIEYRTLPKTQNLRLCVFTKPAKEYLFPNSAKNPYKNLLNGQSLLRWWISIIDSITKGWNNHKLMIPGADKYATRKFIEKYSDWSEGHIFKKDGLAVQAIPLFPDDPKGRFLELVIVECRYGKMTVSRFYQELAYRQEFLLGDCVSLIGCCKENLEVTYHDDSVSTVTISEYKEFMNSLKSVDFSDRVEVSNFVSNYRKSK
Wnt bcat act: activators of Wnt/beta-catenin signaling; actives 1.2% (n = 300,000); Wnt/beta-catenin reporter cell assay, activator, plate reader; activation, % at 9.35 µM; in the data active = activation above about 30%, passing the limit was not always enough; inconclusive = no clear call, values can overlap the other calls
Statin myotox sup: suppression of simvastatin myotoxicity; rescue of ATP level, % at 7.49 µM; actives 0.78% (n = 330,000); C2C12 myotubes + simvastatin, ATP luminescence, 48 h; scaled: DMSO 0, geranylgeraniol control 100;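 active = mean ATP rescue above about 67%, or every replicate alone reaching that limit, limit read from the data, passing the limit was not always enough; inconclusive = no clear call, values can overlap the other calls; inactive = mean under the limit and some replicate under it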;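 note: myotubes were challenged with 10 µM simvastatin during compound exposure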
MITF act: activators of MITF-driven TRPM1 promoter activity in SK-MEL-5 cells. SK-MEL-5 TRPM1-promoter luciferase, 24 h; % of positive control, neutral wells = 0. activation, % at 12.5 µM. actives 0.75% (n = 300,000). AID 588334;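 active = mean activation of at least 80% with every replicate also reaching 80%; inconclusive = mean reaches 80% but some replicate falls short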
esBAF inh: blocks esBAF chromatin remodeling in mouse ES cells. Bmi1-luciferase knock-in reporter, 24 h; 100% = twice the neutral-well signal. reporter increase, % at 12.5 µM. actives 2% (n = 350,000). AID 602393; in the data active = activation above about 40%; inconclusive = no clear call, values can overlap the other calls;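 note: a rise in the Bmi1 reporter signal indicates esBAF inhibition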
Hits are given with their value; i = inactive; ? = inconclusive; nt = no result given.

SMILES | Rtt109 HAT inh | Wnt bcat act | Statin myotox sup | MITF act | esBAF inh
Cc1noc(C)c1S(=O)(=O)Nc1ccc2c(c1)C(=O)N([C@@H](C)CO)C[C@H](C)[C@H](CN(C)C(=O)c1ccccc1)OCCCC[C@H](C)O2 | nt | nt | nt | nt | i
COCC1CCCN(C(=O)c2ccc3nc(Cc4cccc(Cl)c4)oc3c2)C1 (stereo not given) | i | i | i | i | 70
Cn1nnc2cc(NC(=O)Nc3ccccc3F)ccc21 | nt | 50 | i | nt | i
C[C@H](CO)N1C[C@H](C)[C@@H](CN(C)S(=O)(=O)c2ccc(Cl)cc2)Oc2ccc(NC(=O)C3CCCCC3)cc2C1=O | nt | nt | i | nt | i
Fc1ccc(-n2nnc(-c3ccnc4ccccc34)n2)cc1 | i | ? | i | nt | 61
CC(C)CN(CC(C)C)c1nn[nH]n1 | i | i | 114.1 | i | nt
CCC(=O)Nc1ccc2c(c1)OC[C@H](C)N(C(=O)C1CC1)C[C@H](C)[C@@H](OC)CN(C)C2=O | nt | nt | i | nt | i
Cn1cnc(S(=O)(=O)N2C[C@@H](O)COC[C@@H]3O[C@H](CC(=O)NCc4cc(F)cc(F)c4)CC[C@H]32)c1 | nt | nt | i | nt | i
COCc1cc(=O)[nH]c(Nc2nc3ccccc3o2)n1 | i | i | i | i | 50
O=C(c1cccc(Br)c1)c1coc2ccc(O)cc12 | i | i | i | 90 | 70
COc1ccccc1/C=N/NC(=O)c1csc(C)c1C | i | i | nt | i | nt
CCS(=O)(=O)c1ccc2oc(Nc3ccccc3Cl)nc2c1 | i | i | i | i | ?
c1cnc2c(OCc3cn4cccnc4n3)cccc2c1 | i | i | nt | i | i
O=C(C[C@@H]1C[C@@H]2c3cc(NC(=O)Nc4ccccc4)ccc3O[C@@H]2[C@H](CO)O1)NCc1ccccn1 | nt | nt | i | nt | i
CC(c1nc2ccccc2[nH]1)N(C(=O)C1=NNC(=O)CC1)c1ccccc1 (stereo not given) | nt | i | i | nt | i
O=C(NCC[C@H]1CC[C@@H](NC(=O)Nc2cc(F)ccc2F)[C@H](CO)O1)Nc1ccc(Cl)cc1 | nt | nt | i | nt | i
CSCC(=O)N1CCC(n2nccc2NC(=O)c2ccc3c(c2)OCO3)CC1 | i | i | i | i | 58.3
CO[C@@H]1CN(C)C(=O)c2cc(NS(=O)(=O)CC(F)(F)F)ccc2OC[C@@H](C)N(CC2CCCCC2)C[C@@H]1C | nt | nt | i | nt | i
CCOC(=O)c1oc2nc3c(cc2c1N)CCCC3 | nt | 37.3 | i | nt | i
COc1cccc(-c2ccc([C@@H]3[C@@H](C#N)N(C(=O)Cc4ccccc4)[C@@H]3CO)cc2)c1 | nt | nt | i | nt | i
CCCC(=O)Nc1ccc2c(c1)C(=O)N(C)[C@H]1CC[C@H](CC(=O)NCc3ccccc3)O[C@@H]1CO2 | nt | nt | i | nt | i
CO[C@H]1CN(C)C(=O)c2cc(NC(C)=O)ccc2OC[C@H](C)N(CC2CCCCC2)C[C@@H]1C | nt | nt | i | nt | i
Cc1nnc(SCc2ccccc2)nc1-c1ccccc1 | i | ? | i | 87.7 | 83.2
O=C(Nc1cccc(F)c1)Nc1ccc2c(c1)OCO2 | i | ? | i | ? | 50
O=C(C[C@@H]1C=C[C@H](NS(=O)(=O)c2ccc(F)cc2)[C@H](CO)O1)N1CCC(Cc2ccccc2)CC1 | nt | nt | i | nt | i
SMILES | Rtt109 HAT inh | Wnt bcat act | Statin myotox sup | MITF act | esBAF inh
O=C(NCC[C@H]1CC[C@H](NC(=O)Nc2cc(F)ccc2F)[C@H](CO)O1)Nc1ccc(Cl)cc1 | nt | nt | i | nt | 43
O=C(N[C@H]1CC[C@H](CCNS(=O)(=O)Cc2ccccc2)O[C@H]1CO)c1cnccn1 | nt | nt | i | nt | i
COc1ccc(/C=N/NC(=O)c2cccs2)c2ccccc12 | i | i | i | i | 56
O=C(NNC(=O)c1ccccc1OCc1ccccc1)c1ccccc1F | i | i | i | i | 60.5
CCN1CCN(c2oc(-c3ccco3)nc2C#N)CC1 | nt | i | i | nt | i
COc1ccc2oc(=N)c(C(=O)Nc3ccc(C)cc3)cc2c1 | i | i | i | i | 43.0
C/C(=N\OCc1ccc(C#N)cc1)c1ccc(S(=O)(=O)N(C)C)cc1 | i | i | i | 95.6 | 51.2
COc1ccccc1OCc1nc2ccccc2n1C | i | i | i | i | 47.6
CCCNC(=O)N1[C@@H](CO)[C@@H](c2ccccc2)[C@@H]1CNC(=O)c1cccc(F)c1 | nt | nt | i | nt | i
O=C(CN1CCCCC1)Nc1ccc(Br)cc1[N+](=O)[O-] | i | i | i | i | 49
COCC(=O)N(C)C[C@@H]1Oc2cc(C#CC3CCCC3)ccc2S(=O)(=O)N([C@H](C)CO)C[C@H]1C | nt | nt | i | nt | nt
N/C(=N\c1nc2ccccc2o1)NC(=O)c1ccc(Cl)cc1 | i | nt | i | i | i
O=C(CCN1CCCCC1)NCC[C@H]1CC[C@H](NC(=O)Cc2cccnc2)[C@H](CO)O1 | nt | nt | i | nt | i
Clc1ccc(-n2ncc3c(NCc4cccnc4)ncnc32)cc1Cl | i | i | i | i | 65
Cc1ccc(CN2CCN(CC(=O)NCc3ccccc3)CC2)cc1 | 53.2 | i | i | nt | i
O=C(Cn1cnc2ccccc2c1=O)c1ccccc1 | i | nt | i | nt | i
CN1C(=O)c2cc(NC(=O)Nc3cccc(Cl)c3)ccc2OC[C@H]2O[C@H](CC(=O)NCCc3ccncc3)CC[C@@H]21 | nt | nt | i | nt | i
CCOC(=O)c1c(C)[nH]c(N=Nc2ccc(C)cc2C)c1C | i | i | i | i | i
Oc1ccc(Nc2ccc3ccccc3c2)cc1 | nt | i | i | nt | 49.1
CCOc1ccc(NS(=O)(=O)c2ccc(C(=O)NCc3cccnc3)cc2)cc1 | i | i | i | i | i
O=[N+]([O-])c1ccc(C(=S)N2CCCC2)cc1 | i | 37 | i | i | i
CCOC(=O)Cc1csc(NC(=O)Cc2ccccc2)n1 | i | i | nt | i | nt
O=C(Nc1ccc(NC(=O)c2ccco2)nc1)c1ccco1 | i | i | nt | i | nt
COc1ccc(S(=O)(=O)N(C)C)cc1NC(=O)Cc1ccc(S(=O)(=O)N2CCOCC2)s1 | 50.8 | i | i | i | i
COC(=O)c1cc(-c2ccccc2)sc1N | i | i | i | i | 51
SMILES | Rtt109 HAT inh | Wnt bcat act | Statin myotox sup | MITF act | esBAF inh
O=C(N/N=C/c1ccc(F)cc1)c1ccccc1 | i | 33.9 | nt | i | nt
COc1ccc(/[N+]([O-])=C/c2ccoc2)cc1 | i | 41 | i | 106 | 80
CC(C)c1cccc(NC(=O)C[C@H]2CC[C@H]3[C@@H](COc4ccc(NC(=O)c5ccc(C#N)cc5)cc4C(=O)N3C)O2)c1 | nt | nt | i | nt | i
CCOC(=O)/C(C#N)=C/c1cc(C)n(-c2ccc(C)cc2)c1C | i | nt | i | 93.0 | i
CC(C)CNC(=O)CSc1nc2nn(-c3ccccc3)c(=O)c-2c2n1CCCCC2 | i | 39.9 | nt | i | nt
CCOC(=O)CSc1nc2cc3c(cc2cc1C#N)OCO3 | i | nt | nt | 90.5 | nt
CCS(=O)(=O)N[C@H]1CC[C@@H](CC(=O)NCc2ccc(Cl)cc2)O[C@@H]1CO | nt | nt | i | nt | i
O=C(N/N=C/c1ccccc1C(F)(F)F)c1ccc(O)cc1 | i | i | nt | 85.7 | nt
CCC(=O)Nc1cc(=O)[nH]c2nc(-c3ccc(Cl)cc3)nn12 | i | 39.3 | i | i | i
O=[N+]([O-])c1ccc(N/N=C/c2ccccc2O)cc1 | i | i | i | i | 68.7
CC(=O)N(C)C[C@H]1Oc2cc(C3=CCCCC3)ccc2S(=O)(=O)N([C@H](C)CO)C[C@H]1C | nt | nt | i | nt | nt

Source: PubChem BioAssay
